Assay results taken from ChEMBL document CHEMBL3988442, “University of Dundee, Small-Polar-MMV Screening Library” (2021).
Among all 48,000 compounds or so, about 13,000 (27%) showed an effect of 50% or more. This is one part of the list.

Test system: Wolbachia pipientis
Assay: Anti-Wolbachia Cell-Based Screen
Format: functional
Set-up: scale not given: in the data most compounds retested in dose-response had high values
Details: 5 µM

SMILES	Percent Effect [%]
CCN1CCC(NC(=O)CN2CCc3c(nc(C4CC4)n3C)C2)CC1	-1.72
COc1nccnc1N1CCN(Cc2cccc(F)c2)C(=O)C1	-1.411
COC(=O)c1cccc2nc([C@H]3CCN(CC(C)C)C3)oc12	-3.142
CC(C)N(C)Cc1nnc2n1CCN(Cc1ccncc1)CC2.O=C(O)C(F)(F)F.O=C(O)C(F)(F)F.O=C(O)C(F)(F)F	-8.532
Cc1nccc(C2CN(Cc3ccc(-c4ccccc4C(=O)O)o3)C2)n1	137.2
O=C(O)C(F)(F)F.c1cnc(N2Cc3nccn3CC(COc3cccnc3)C2)nc1 (configuration not stated)	111.9
CC(NC(=O)c1cc(Br)c2c(c1)OCCO2)C(N)=O (configuration not stated)	-7.344
CC(C)(C)Nc1c(C2CCN(C(=O)C3CC3)CC2)nc2ccccn12	95.08
Cc1nc2c(c(N[C@@H](CO)C(N)=O)n1)Cc1ccccc1OC2	104.3
COc1ccc(N(Cc2ccco2)C(=O)C2CCOC2)cc1F (configuration not stated)	-6.319
Cc1cc(S(=O)(=O)NCc2cccc(C(=O)N3CCCC3)c2)c(C)s1	10.27
Cc1ccc2c(c1)C(N1CCOCC1)CC21CCNCC1 (configuration not stated)	-7.905
NC(=O)CN1CC[C@@]2(O)CCCC[C@H]2[C@@H]1c1ccc2c(c1)OCO2	128.7
Cc1cnc(N2CC[C@H]3[C@@H]2CCC(=O)N3c2cccnc2)nc1.O=C(O)C(F)(F)F.O=C(O)C(F)(F)F	-6.762
O=S(=O)(c1ccc(F)cc1)N1CCOC[C@H](Oc2cnccn2)C1	-9.472
CCOc1c(Cl)cc(/C=C/c2ncc(C(=O)O)s2)cc1OC	82.8
Cc1nnc([C@H]2C[C@@H]3CCN(C(=O)C4CCOCC4)C[C@H]3O2)[nH]1	-13.79
O=C(O)C(F)(F)F.O=C(c1nc2c(o1)CN(CC1CC1)C2)N1CCCC1	-4.032
c1csc(-c2nc(CN3CCn4c(nnc4C4CC4)C3)co2)c1	-3.067
CC(NC(=O)NCCCN(C)S(C)(=O)=O)c1ccncc1 (configuration not stated)	10.56
Cc1ccnc(OC[C@@]23CCO[C@@H]2CCN(c2ncccn2)C3)n1.O=C(O)C(F)(F)F	-11.59
CC(=O)N1[C@H](Cn2cncn2)C[C@@H]2CN(Cc3ccncc3)CC[C@@H]21.O=C(O)C(F)(F)F.O=C(O)C(F)(F)F	-2.106
CSCC(C)(O)CNC(=O)c1ccc(Br)cc1F (configuration not stated)	2.874
NC(=O)c1cncc(N2CCN(Cc3cccc4nsnc34)CC2)n1	-24.77

SMILES	Percent Effect [%]
O=C(O)[C@@H]1CN(C2CCCCC2)C[C@H]1C1CC1	8.818
CCn1ccnc1CN1C[C@@H](CN2CCCC2)[C@@H](CO)C1	-1.438
Cc1cc(C(=O)N2CCNC(=O)C2)c(C)n1Cc1ccccn1	-1.908
COc1ccc(OC)c(C(=O)N(C)Cc2nnc3ccccn23)c1	126.3
O=C(C1CCOC1)N1CCC2(CC1)Cc1ccccc1CNC2=O (configuration not stated)	-36.36
O=c1cc(N2CCCCC2)cnn1C[C@H](O)CO	78.69
Cc1cc(N(C)C)nc(N(C)Cc2csc(C)n2)n1	-1.887
O=C(N[C@H]1CN(c2nc(CO)cs2)C[C@@H]1C1CC1)C1CCCCC1	92.34
Cn1nnc2c1CCN(C(=O)C1CC1)C2COCCN1CCCC1.O=C(O)C(F)(F)F (configuration not stated)	-5.654
Cc1nc([C@H]2C[C@@H]3CCN(Cc4cnn(C)c4)C[C@H]3O2)sc1C	3.707
COCC(=O)N1CCC(Cc2nccnc2-c2c(C)n[nH]c2C)C1 (configuration not stated)	109.3
CC(C)c1nn2c(-c3cnn(C)c3)nnc2s1	112.2
O=S(=O)(N1CCC(n2cccc2)CC1)N1CCCC1c1ccco1 (configuration not stated)	-32.64
COc1ccc(C2CCN(S(=O)(=O)CCCC#N)CC2)cc1	-10.18
COc1cc(C)nc(N2CCN(C(=O)c3cc(Cl)c[nH]3)CC2)n1	7.277
CCSc1ccc(C(C)NC(=O)CNS(C)(=O)=O)cc1 (configuration not stated)	4.212
COCC1CC2(CCN(C(=O)c3ccc(C)nc3)CC2)CO1.O=C(O)C(F)(F)F (configuration not stated)	-3.949
CC(C)CN1C(=O)CO[C@@H]2CN(C(=O)N3CCOCC3)C[C@H]21	-11.7
CCN(C)C(=O)CN1CCC(c2cc(N3CCOCC3)nc(C)n2)CC1	11.68
COc1cccc(OCC(=O)N(C)c2cccnc2N(C)C)c1	85.27
CC(Cn1cccn1)NC(=O)Nc1ccccn1 (configuration not stated)	102.9
CCN1CCN(c2ccc(CNC(=O)c3ccc(Cl)o3)cn2)CC1	4.733
O=C(c1cccs1)N1CCc2c(nc(N3CCCC3)[nH]c2=O)C1	120
COCc1cc(CNC(=O)c2c(O)cccc2O)n[nH]1	12.71

SMILES	Percent Effect [%]
Cl.Cl.c1cnc(NCc2cncc3c2CCN(Cc2ccoc2)C3)nc1	0.8556
Cc1cc(N2CCOC(c3ccc(C(N)=O)cn3)C2)ncn1 (configuration not stated)	105.9
Cc1nc2cc(O)nn2c(C)c1CCC(=O)NCCc1nccn1C	84.09
Cc1cc(C)nc(N(C)CCN(C)C2CCCC2)n1	8.027
O=C(NCc1nnc2ccccn12)N1CCOC(c2ccsc2)C1 (configuration not stated)	-11.65
O=C(O)C(F)(F)F.O=C(O)[C@]12CCCN(Cc3ccccc3)C[C@H]1CN(c1ncccn1)C2	-10.65
Cn1cc(NC(=O)CCc2ccsc2)ccc1=O	-1.148
CS(=O)(=O)NC[C@H]1OC[C@@H]2CCN(CCc3ccccc3)C[C@@H]21.O=C(O)C(F)(F)F	101.5
CSCC(=O)N(Cc1ccccn1)Cc1ccccc1C	-1.935
Cc1ccc(OCCN(C)Cc2cscn2)cc1	-7.225
CN(CC(=O)N1CCc2[nH]c3ccc(F)cc3c2C1)CC1OCCO1	90.48
CCN1CC2(CC1=O)CN(Cc1cnn(C)c1)CCN(C(C)=O)C2.O=C(O)C(F)(F)F (configuration not stated)	1.894
Fc1ccc(NCc2ncc[nH]2)cc1Br	-22.04
Cn1cnc2c1C(COCc1ccccc1)N(Cc1cccnc1)CC2.O=C(O)C(F)(F)F.O=C(O)C(F)(F)F.O=C(O)C(F)(F)F (configuration not stated)	3.52
O=C1CCSCC(C(=O)N2CCCC2)N1 (configuration not stated)	-10.11
CN(CCC#N)C(=O)C(C)(C)Oc1ccc(C(N)=O)cc1	113.2
CCN(C(=O)c1ccc2nnc(C3CCN(S(C)(=O)=O)C3)n2c1)C(C)C (configuration not stated)	-8.044
Cc1ncc(CN2CCCC(c3cc(C(N)=O)[nH]n3)C2)s1 (configuration not stated)	121.8
Cc1cccc(C(C(=O)N2CCN(C(=O)c3ccc[nH]3)CC2)N(C)C)c1 (configuration not stated)	8.522
CC(C)(C)c1ccc2c(c1)CCN2C(=O)c1ccc(=O)[nH]n1	-4.388
NC(=O)c1cccc(OCC(=O)N2CCCC(n3ccnc3)C2)c1 (configuration not stated)	113
CN(C)S(=O)(=O)N1CCN(c2nccc(C(F)(F)F)n2)CC1	-20.82
Cc1cc(=O)n(CC(=O)Nc2ccc(C(N)=O)cc2)nc1C	4.74
COc1cc(OC)cc(N2CCC(NC(=O)c3cccn3C)CC2)c1	-13.09
